We go through 23 targets from the supplement of paper PMC10849652.

Of roughly 8,800 targets only a part is listed; those with a hit were picked by preference. About 0.5% of all pairs of compound and target were hits.

UniProt Q9NZN8, sequence (Q9NZN8 whole entry, looked up): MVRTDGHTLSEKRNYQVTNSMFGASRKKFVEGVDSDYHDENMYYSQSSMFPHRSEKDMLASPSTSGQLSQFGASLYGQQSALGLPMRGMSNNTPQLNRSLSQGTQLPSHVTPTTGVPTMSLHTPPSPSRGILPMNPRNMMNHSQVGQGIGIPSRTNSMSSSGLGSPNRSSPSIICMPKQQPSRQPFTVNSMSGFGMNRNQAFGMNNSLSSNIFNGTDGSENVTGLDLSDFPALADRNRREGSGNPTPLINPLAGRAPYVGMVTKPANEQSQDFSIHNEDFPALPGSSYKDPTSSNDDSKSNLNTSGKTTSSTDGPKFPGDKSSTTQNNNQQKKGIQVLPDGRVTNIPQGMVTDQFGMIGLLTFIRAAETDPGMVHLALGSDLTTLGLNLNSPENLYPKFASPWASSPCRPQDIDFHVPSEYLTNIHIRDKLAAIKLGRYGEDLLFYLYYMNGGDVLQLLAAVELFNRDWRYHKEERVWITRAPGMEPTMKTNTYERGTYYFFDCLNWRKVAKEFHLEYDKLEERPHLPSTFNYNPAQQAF
UniProt Q96BY6, sequence (Q96BY6 whole entry, looked up): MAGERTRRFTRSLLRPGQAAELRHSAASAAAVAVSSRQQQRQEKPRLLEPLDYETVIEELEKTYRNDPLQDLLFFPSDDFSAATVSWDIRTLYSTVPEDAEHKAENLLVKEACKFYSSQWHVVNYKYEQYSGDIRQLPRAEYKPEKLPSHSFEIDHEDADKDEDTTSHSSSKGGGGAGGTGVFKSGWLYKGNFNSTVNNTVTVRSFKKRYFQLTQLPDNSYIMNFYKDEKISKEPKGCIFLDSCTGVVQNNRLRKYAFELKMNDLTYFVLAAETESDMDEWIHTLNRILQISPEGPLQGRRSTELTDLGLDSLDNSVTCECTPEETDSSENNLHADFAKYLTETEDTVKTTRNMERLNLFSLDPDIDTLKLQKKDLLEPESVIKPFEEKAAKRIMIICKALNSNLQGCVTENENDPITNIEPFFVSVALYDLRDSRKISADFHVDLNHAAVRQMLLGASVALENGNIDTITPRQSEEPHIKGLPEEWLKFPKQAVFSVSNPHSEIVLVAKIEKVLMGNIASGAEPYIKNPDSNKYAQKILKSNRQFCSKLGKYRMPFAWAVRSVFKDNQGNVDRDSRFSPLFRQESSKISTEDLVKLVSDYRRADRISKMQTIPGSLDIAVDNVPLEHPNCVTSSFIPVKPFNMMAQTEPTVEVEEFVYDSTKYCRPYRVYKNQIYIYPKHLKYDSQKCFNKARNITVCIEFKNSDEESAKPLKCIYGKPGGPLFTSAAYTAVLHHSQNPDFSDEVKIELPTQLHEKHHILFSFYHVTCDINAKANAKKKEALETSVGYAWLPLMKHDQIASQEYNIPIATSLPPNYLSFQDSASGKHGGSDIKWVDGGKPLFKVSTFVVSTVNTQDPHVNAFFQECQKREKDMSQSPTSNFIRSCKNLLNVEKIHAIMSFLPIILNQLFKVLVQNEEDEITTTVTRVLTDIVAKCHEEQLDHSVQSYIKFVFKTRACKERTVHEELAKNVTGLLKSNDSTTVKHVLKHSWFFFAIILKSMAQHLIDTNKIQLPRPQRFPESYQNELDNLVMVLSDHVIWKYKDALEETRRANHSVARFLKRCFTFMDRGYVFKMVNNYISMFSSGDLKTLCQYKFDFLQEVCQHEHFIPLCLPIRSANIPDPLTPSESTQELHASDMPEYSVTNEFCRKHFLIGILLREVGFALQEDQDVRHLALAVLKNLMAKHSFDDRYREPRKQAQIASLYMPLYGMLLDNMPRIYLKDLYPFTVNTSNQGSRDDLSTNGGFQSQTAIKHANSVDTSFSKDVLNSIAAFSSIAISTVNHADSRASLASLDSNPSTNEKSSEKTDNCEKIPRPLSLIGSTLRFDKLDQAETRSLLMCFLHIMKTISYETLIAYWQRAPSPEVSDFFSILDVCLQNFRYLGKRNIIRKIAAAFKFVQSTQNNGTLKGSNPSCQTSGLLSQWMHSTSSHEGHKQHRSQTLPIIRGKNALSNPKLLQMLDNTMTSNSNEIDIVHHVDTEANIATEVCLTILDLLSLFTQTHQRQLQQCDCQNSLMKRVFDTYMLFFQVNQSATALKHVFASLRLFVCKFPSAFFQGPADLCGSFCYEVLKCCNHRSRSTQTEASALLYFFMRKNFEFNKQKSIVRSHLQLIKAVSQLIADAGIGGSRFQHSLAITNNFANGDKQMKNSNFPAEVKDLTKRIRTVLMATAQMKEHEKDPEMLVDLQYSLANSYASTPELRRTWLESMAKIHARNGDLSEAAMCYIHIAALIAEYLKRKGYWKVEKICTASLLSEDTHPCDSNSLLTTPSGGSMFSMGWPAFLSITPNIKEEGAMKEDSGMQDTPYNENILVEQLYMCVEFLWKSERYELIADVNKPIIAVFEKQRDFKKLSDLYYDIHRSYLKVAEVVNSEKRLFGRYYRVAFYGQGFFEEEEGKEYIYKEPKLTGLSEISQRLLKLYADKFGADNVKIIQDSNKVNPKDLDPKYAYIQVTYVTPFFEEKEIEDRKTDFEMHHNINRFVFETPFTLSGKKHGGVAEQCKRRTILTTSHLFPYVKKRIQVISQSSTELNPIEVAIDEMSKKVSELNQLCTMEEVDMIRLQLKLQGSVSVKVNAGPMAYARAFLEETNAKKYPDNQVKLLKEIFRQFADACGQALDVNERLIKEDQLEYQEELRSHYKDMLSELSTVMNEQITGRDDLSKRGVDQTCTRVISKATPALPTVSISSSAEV
UniProt Q9HCG8, sequence (Q9HCG8 whole entry, looked up): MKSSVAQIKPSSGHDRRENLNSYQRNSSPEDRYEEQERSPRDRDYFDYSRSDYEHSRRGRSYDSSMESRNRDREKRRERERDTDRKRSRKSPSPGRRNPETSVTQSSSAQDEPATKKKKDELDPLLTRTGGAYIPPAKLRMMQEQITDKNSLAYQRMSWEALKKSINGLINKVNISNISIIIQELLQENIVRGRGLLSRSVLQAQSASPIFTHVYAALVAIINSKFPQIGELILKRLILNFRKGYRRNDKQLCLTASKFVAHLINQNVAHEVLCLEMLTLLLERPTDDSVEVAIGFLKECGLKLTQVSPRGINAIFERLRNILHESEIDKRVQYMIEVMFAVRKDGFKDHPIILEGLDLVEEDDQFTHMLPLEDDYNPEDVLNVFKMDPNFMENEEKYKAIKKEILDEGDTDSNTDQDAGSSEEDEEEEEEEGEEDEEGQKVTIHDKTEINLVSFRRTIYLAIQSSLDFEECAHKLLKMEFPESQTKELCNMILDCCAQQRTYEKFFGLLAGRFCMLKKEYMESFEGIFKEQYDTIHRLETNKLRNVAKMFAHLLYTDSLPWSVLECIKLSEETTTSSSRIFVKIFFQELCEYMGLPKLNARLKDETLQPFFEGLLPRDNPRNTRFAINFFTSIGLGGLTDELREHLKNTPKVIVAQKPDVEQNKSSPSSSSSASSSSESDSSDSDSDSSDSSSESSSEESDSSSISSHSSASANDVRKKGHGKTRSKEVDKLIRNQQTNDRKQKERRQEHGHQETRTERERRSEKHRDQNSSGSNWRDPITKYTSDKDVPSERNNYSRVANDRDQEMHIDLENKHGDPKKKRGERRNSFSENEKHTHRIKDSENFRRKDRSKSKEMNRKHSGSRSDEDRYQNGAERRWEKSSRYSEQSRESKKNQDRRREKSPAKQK
UniProt P50416, sequence (P50416 whole entry, looked up): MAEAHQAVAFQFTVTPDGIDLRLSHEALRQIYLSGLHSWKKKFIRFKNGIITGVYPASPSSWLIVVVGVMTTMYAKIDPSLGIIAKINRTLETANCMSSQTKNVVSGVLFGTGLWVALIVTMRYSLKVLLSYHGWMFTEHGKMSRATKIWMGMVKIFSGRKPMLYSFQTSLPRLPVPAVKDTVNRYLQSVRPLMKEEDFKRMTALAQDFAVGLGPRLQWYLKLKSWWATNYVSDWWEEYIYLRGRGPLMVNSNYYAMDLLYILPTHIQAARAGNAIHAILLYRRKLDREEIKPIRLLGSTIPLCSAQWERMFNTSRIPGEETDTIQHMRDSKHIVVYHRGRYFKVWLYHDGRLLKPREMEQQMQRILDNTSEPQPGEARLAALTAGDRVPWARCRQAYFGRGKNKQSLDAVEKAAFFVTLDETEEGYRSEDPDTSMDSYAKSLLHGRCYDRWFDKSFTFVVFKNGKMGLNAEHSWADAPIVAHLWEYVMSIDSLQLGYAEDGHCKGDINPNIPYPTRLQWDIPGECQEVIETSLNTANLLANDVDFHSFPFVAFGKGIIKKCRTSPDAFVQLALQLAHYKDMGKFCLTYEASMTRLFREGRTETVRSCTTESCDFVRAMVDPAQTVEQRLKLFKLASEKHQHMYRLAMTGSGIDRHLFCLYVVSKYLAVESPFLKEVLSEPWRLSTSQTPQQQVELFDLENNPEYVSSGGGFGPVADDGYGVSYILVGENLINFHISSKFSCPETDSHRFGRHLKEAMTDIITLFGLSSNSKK
UniProt O75208, sequence (O75208 whole entry, looked up): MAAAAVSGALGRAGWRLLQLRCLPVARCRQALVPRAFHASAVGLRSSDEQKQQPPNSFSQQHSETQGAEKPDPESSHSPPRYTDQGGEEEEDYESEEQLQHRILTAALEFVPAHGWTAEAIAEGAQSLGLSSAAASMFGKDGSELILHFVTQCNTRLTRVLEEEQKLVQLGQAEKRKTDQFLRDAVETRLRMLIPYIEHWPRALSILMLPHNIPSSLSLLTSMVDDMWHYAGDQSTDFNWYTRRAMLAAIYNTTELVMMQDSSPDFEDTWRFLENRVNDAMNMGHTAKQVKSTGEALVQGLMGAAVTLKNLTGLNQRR
UniProt O76075, sequence (O76075 whole entry, looked up): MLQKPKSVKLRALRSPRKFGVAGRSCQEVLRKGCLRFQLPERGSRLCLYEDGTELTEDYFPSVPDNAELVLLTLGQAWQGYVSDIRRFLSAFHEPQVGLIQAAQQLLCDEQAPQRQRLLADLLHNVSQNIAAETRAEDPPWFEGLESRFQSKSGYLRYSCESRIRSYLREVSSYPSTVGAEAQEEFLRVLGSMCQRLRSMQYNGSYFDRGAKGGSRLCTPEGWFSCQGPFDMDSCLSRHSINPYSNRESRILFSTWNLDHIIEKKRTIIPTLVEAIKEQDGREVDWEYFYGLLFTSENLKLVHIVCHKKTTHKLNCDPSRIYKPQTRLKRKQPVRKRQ

Compound in this assay: CC(=O)c1cnc2ccc(-c3cc(Cl)c(O)c(Cl)c3)nc2c1N[C@H]1CC[C@H](CN(C)C)CC1
Put plainly: log2 fold change, soluble protein after heating vs DMSO (PISA); higher = thermal stabilisation; K562 lysate, 10 uM; active = over 0.2 and 3.5 SD of the protein, either way, in both replicates (recomputed). The essentials: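 K562 pellets were dounce-homogenised in PBS pH 7.4 containing 1 mM MgCl2, and the crude extract, at 1 mg/mL protein, was exposed to 10 μM compound for 30 min. Aliquots were heated for 3 min across 48°C-58°C, pooled, brought to 0.5% NP-40 at 4°C and spun at 21,000xg for 90 min, with the supernatant taken as soluble protein. TMTpro 16plex LC-MS/MS with equalised channel sums quantified that protein. Values are log-two fold changes in thermal stability relative to solvent controls, taken from duplicates.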
Consider DLGAP5 (UniProt Q15398), for which the log2 fold change was 0.02 (inactive). As for DCTN1 (UniProt Q14203), the log2 fold change was 0.01 (inactive). Next, DOCK10 (UniProt Q96BY6): 0.02 (inactive); DFFB (UniProt O76075): -0.01 (inactive). Next, CWC22 (UniProt Q9HCG8): -0.007 (inactive); CHMP4A isoform 2 (UniProt Q9BY43): 0.011 (inactive).

In the case of DDX54 isoform 2 (UniProt Q8TDD1), the log2 fold change is 0.006 (inactive). Regarding DLG3 isoform 2 (UniProt Q92796), the log2 fold change was 0.009 (inactive).

As to COG3 (UniProt Q96JB2), the log2 fold change is -0.008 (inactive). Next, CMPK2 (UniProt Q5EBM0): 0.045 (inactive).

As to CNOT6L (UniProt Q96LI5), the log2 fold change is 0.015 (inactive). To CSK (UniProt P41240) belongs 0.242 (inactive); to CYP24A1 (UniProt Q07973), -0.036 (inactive); to DAZAP1 (UniProt Q96EP5), -0.011 (inactive).

With CNIH4 (UniProt Q9P003), the log2 fold change was -0.014 (inactive).

For the target DNM2 (UniProt P50570), the log2 fold change was 0 (inactive). To CMIP (UniProt Q8IY22) belongs 0.024 (inactive).

COQ9 (UniProt O75208): the log2 fold change is 0.023 (inactive). To CNOT2 (UniProt Q9NZN8) belongs 0.037 (inactive); to DOCK8 (UniProt Q8NF50), -0.012 (inactive); to CSNK2B (UniProt P67870), 0.408 (active). To CPT1A (UniProt P50416) belongs -0.021 (inactive); to DNAH10 (UniProt Q8IVF4), -0.017 (inactive).
